FEN1 inhibitor: qHTS Assay for the Inhibitors of Human Flap endonuclease 1 (FEN1) | P39748 | Recombinant FEN1 flap cleavage, fluorescence, 15 min | Potency, µM (doses to about 114 µM), hits mostly inhibitors | 390,000 tested, 0.35% active; also: nearly all actives have a fitted effect of over 65% in size
Target sequence (P39748 whole entry, looked up): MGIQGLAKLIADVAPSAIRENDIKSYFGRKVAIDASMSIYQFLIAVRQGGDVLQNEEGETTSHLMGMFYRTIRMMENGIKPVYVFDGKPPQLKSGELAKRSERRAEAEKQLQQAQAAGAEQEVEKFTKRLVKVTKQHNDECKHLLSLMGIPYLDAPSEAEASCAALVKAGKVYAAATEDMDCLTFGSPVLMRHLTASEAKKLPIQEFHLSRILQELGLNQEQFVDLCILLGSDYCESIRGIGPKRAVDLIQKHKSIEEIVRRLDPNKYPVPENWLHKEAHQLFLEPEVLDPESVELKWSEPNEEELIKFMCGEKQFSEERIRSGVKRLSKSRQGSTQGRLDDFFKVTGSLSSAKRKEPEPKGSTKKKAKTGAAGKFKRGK
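Potency values derive from four-parameter Hill fits of normalized qHTS data. The reaction used 10 nM FEN1 preincubated 15 min at room temperature with compound, then 50 nM DNA substrate, read at 0 and 15 min.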
POLB inh: qHTS Assay for Inhibitors of DNA Polymerase Beta; Pol beta primer extension/strand displacement, fluorescence kinetic; P06746; Potency, µM (doses to about 114 µM), actives largely listed as inhibitors; AID 485314, 2010; 340,000 tested, 1.3% active
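Human Pol beta at 10 nM; strand-displacement substrate 50 nM final. Compound exposure 15 min at room temperature before start, reaction 10 min at room temperature.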
Pol eta inh-1: qHTS for Inhibitors of Polymerase Eta; DNA polymerase eta (Homo sapiens), Q9Y253; recombinant Pol eta, fluorescent DNA replication assay; Potency, µM (doses to about 114 µM), most hits filed as inhibitors; 390,000 tested, 1.2% active; AID 588591, 2011
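Pol eta at 10 nM preincubated with compounds 15 min at room temperature; reaction started with fluorescent substrate (50 nM final) and read kinetically at 0 and 10 min.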
WRN inhibitor: qHTS for Inhibitors of WRN Helicase. WRN helicase unwinding, fluorescent forked duplex, kinetic. 360,000 tested, 0.46% active. Potency, µM (titrated, usually from 114 µM), most hits filed as inhibitors. AID 651768, 2012; also: nearly all actives have a fitted effect of over 55% in size
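WRN at 20 nM final was preincubated with compound for 15 min at room temperature; reaction started with 100 nM forked duplex oligonucleotide carrying fluorophore and quencher plus 2 mM ATP (final). Unwinding followed kinetically by red fluorescence (ex 525/em 598 nm).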
POLI inh: qHTS for Inhibitors of Polymerase Iota; Potency, µM (top dose mostly 115 µM), most hits filed as inhibitors; 390,000 tested, 1% active; DNA polymerase iota (Homo sapiens), Q9UNA4; Pol iota fluorescent replication assay, 10 min; AID 588590, 2011
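Fluorescent replication assay read twice, at 0 min and 10 min after adding 50 nM (final) substrate. Enzyme (10 nM) and compounds were first incubated 15 min at room temperature; enzyme-free buffer wells were negative controls.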
Pol kappa inh-1: qHTS for Inhibitors of Polymerase Kappa | DNA polymerase kappa (Homo sapiens), Q9UBT6 | purified Pol kappa, fluorescent DNA synthesis assay, 10 min | Potency, µM (doses to about 107 µM), actives largely listed as inhibitors | 400,000 tested, 0.53% active
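Kinetic fluorescence screen: compound preincubated 15 min RT with 10 nM enzyme; 50 nM substrate (final) initiates; reads at 0/10 min.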
PGK validate: qHTS for inhibitors of Phosphogylcerate Kinase: Hit Validation Screen; 500 tested, 79% active; shares compounds with Pol kappa inh-1; AID 686980, 2013; TbPGK coupled GAPDH assay, Kinase-Glo luminescence; Potency, µM (doses to about 57.5 µM), hits mostly inhibitors; also: nearly all actives have a fitted effect of over 65% in size
POLI cherry-pick: qHTS for Inhibitors of Polymerase Iota: Confirmatory Assay for Cherry-picked Compounds; shares compounds with Pol kappa inh-1; Pol iota primer extension, TAMRA/BHQ fluorescence; Potency, µM, most hits filed as inhibitors; 1,500 tested, 77% active; AID 720496, 2013
Pol kappa inh-2: qHTS for Inhibitors of Polymerase Kappa: Confirmatory Assay for Cherry-picked Compounds | 920 tested, 76% active | Potency, µM, most hits filed as inhibitors | shares compounds with Pol eta inh-1 | purified Pol-kappa, fluorescent strand-displacement substrate
Pol eta inh-2: qHTS for Inhibitors of Polymerase Eta: Confirmatory Assay for Cherry-picked Compounds | shares compounds with Pol eta inh-1 | Pol eta primer extension, TAMRA/BHQ fluorescence, 10 min | Potency, µM, usual class: inhibitors | 2,600 tested, 64% active | AID 720502, 2013
Numbers stand for hits; - = inactive; ? = inconclusive; . = no result shown; ! = repeats disagree; [ ] = another dose, or the depositor's remark. Most compounds without a hit are left out; they make up all but 2.4% or so of the library. Calls follow the shape of the dose curve; as a rule, active = well fitted curve in the direction sought with a large enough effect; inconclusive = small, poorly fitted or top-dose-only effect, or another doubt; inactive = no such curve, though single readings can be large; an effect the other way counts as inactive or inconclusive.

SMILES	FEN1 inhibitor	POLB inh	Pol eta inh-1	WRN inhibitor	POLI inh	Pol kappa inh-1	POLI cherry-pick	Pol kappa inh-2	Pol eta inh-2	others
CC(C)CCNC(=O)c1ccc(Cn2c(=S)[nH]c3ccccc3c2=O)cc1	-	?	?	-[11.6 µM]	?	-	?	.	.
O=C1/C(=C/c2ccco2)SC(=S)N1CC1CCCO1 (stereo unspecified)	-	13µM	50µM	?	22µM	89µM	?	42	67
CCSc1nnc(NC(=O)C2CCCCC2)s1	-	-	-	-	-	-	.	.	.
O=C(N=Nc1c(O)[nH]c2ccc([N+](=O)[O-])cc12)c1ccccc1Cl	?	-	40µM	-[11.6 µM]	-	-	67	.	?
Cc1ccccc1Nc1cc2ccccc2c(=O)[nH]1	-	-	11µM	?	?	-	75	.	38
Nc1ccc(S(=O)(=O)Nc2nccs2)cc1N=Nc1ccccc1[N+](=O)[O-]	50.1µM	.	3.16µM	25.1µM	7.08µM	28.2µM	75.2	?	19
Cc1ccc(/C=C2/NC(=O)N(Cc3ccc(Br)cc3)C2=O)o1	-	-	-	?	-	-	.	.	.
COc1ccc(NC(=O)CN(C)C(=O)c2cc(-c3ccco3)nc3ccccc23)cc1	?	.	2.8µM	63µM	8.9µM	45µM	30	.	43
O=c1nc2s/c(=C\c3ccco3)c(=O)n2nc1Cc1ccc(F)cc1	?	2.8µM	7.1µM	50µM	10µM	20µM	38	.	30
O=C(NC1CC1)C1CCN(S(=O)(=O)c2cc([N+](=O)[O-])ccc2Cl)CC1	?	.	12.6µM	?	10µM	50.1µM	29.9	18.9	?
Cc1c(C(=O)Nc2cccc(-c3nc4ccccc4s3)c2)oc2ccccc12	-	-	-	.	-	-	.	.	.
O=C(N/N=C/c1cc(Br)c(Br)o1)c1ccc2c(c1)OCCO2	-	8.9µM	13µM	?	?	?	?	.	30
O=C(Nc1nc2ccccc2[nH]1)c1ccc(F)cc1	-	-	-	-	-	-	.	.	.
O=C(CCN1C(=O)/C(=C/c2ccco2)SC1=S)Nc1ccc(O)cc1C(=O)O	35µM	22µM	5.6µM	32µM	4.5µM	?	47	13	30
O=C(O)CCN1C(=O)/C(=C/c2cn(-c3ccccc3)nc2-c2cccs2)SC1=S	?	-	35µM	-[11.6 µM]	32µM	89µM	19	.	43
Cc1sc2ccccc2[n+]1CCCCI	?	.	.	.	?	-	.	.	.
CCN(CC)/[N+]([O-])=N/OCOC(=O)C(C)c1ccc(CC(C)C)cc1 (stereo unspecified)	-	.	.	.	-	-	.	.	.
O=C(O)CC(C(=O)O)c1ccc(OCCCCOc2ccc(C(CC(=O)O)C(=O)O)cc2)cc1 (stereo unspecified)	-	?	18µM	-[11.6 µM]	79µM	79µM	.	9.5	9.5
Nc1ccc(-c2nc3ccccc3[nH]2)cc1	-	?	-	-	-	-	.	.	.
